Records with an inconclusive call do not appear. Activity calls are given as the source filed them. The call rests on the fitted dose curve; in most records, active means well fitted curve in the direction sought with a large enough effect; inconclusive means small, poorly fitted or top-dose-only effect, or another doubt; inactive means no such curve, though single readings can be large or run the other way.

Chain of Runt-related transcription factor 1 (Homo sapiens) + Core-binding factor subunit beta (Homo sapiens) (Q01196 whole entry, looked up): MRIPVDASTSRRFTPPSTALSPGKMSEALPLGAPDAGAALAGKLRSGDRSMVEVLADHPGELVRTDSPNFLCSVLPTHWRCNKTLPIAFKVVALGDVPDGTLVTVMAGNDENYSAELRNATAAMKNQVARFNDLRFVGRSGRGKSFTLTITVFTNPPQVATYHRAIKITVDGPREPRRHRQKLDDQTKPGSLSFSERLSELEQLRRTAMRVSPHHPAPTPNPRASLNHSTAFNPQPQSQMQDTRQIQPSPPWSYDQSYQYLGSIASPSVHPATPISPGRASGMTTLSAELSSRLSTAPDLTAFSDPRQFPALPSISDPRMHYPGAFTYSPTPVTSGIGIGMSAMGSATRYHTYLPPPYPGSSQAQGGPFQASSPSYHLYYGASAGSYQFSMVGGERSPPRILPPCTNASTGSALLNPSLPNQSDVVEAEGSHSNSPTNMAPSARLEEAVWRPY
Chain of Runt-related transcription factor 1 (Homo sapiens) + Core-binding factor subunit beta (Homo sapiens) (Q13951 whole entry, looked up): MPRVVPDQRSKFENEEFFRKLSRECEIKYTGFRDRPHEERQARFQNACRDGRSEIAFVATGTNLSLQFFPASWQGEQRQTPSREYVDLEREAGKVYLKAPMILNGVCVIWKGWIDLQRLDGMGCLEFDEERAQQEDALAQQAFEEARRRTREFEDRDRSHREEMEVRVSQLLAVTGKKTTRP

This assay has as its target Runt-related transcription factor 1 (Homo sapiens) + Core-binding factor subunit beta (Homo sapiens) (UniProt Q01196+Q13951). Put plainly: qHTS Assay for Compounds Blocking the Interaction Between CBF-beta and RUNX1 for the Treatment of Acute Myeloid Leukemia: SAR for Probe. The following applies: AlphaScreen CBFb-His/RUNX1-biotin binding, biochemical; series mostly up to 136 µM; activity change, negative = inhibition: at the top concentration. An excerpt: NIH Chemical Genomics Center [NCGC] NIH Molecular Libraries Probe Production centers Network [MLPCN] MLPCN Grant: X01MH083259-01 Assay Submitter (PI): Paul Liu NCGC Assay Overview: Core Binding Factor (CBF) abnormalities are associated with 20-25% of all acute myeloid leukemias (AML), of which 5-10% are further sub classified as acute myelomonocytic leukemia with eosinophilia, also known as M4Eo in the FAB classification scheme. This subtype of leukemia is usually associated with chromosome 16 inversion (p13:q22). Chromosome 16 inversion results in formation of the fusion oncogene CBFB-MYH11, which encodes the fusion protein CBF-beta-SMMHC. […] It has been hypothesized that the interference of CBF-beta and RUNX1 binding could have therapeutic implications for patients with CBF mediated leukemias. We developed a CBF-beta and RUNX1 binding assay in AlphaScreenTM format and optimized it for high throughput screening to search for inhibitors. The goal of this project is to screen MLPCN's compound collection (MLSMR) for identifying the inhibitors of the interaction between CBF-beta and RUNX1 proteins as research probes. If these probes work well in the animal models, the ultimate goal of this project is to development a new drug treatment for this disease. This assay can not be used to assess how apparent inhibitors interfere with protein binding, and whether inhibitors specifically bind to either protein. Disruption of this protein-protein interaction, through any mechanism, is the intended target activity. The present data set was run to confirm the activity of analogs to the probe in the primary screening assay.
NCGC Assay Protocol Summary: Step, Parameter, Description (1) Reagent, 3 uL CBFb-His/RUNX1-biotin mix incubated together for 20 minutes at room temperature (30 nM each) (2) Compound or control, 23 nL compound stock solution (3) Incubation, 15 minutes at Room temperature (4) Reagent, 1 uL 50 ng each of beads (Nickel beads and streptavidin beads) (5) Incubation, 90 minutes at Room temperature (6) Detection, […], Envision reader in AlphaScreenTM mode Keywords: MLSMR, MLPCN, NIH Roadmap, qHTS, NCGC, Core binding factor, CBF, CBF-beta, Acute myeloid leukemia
For `C[C@H](N)C(=O)Nc1ccc(Cl)cc1C(=O)c1ccc[nH]1`, the “activity change, negative = inhibition” value is -16.8% (inactive).

`CC(C)[C@H](N)C(=O)Nc1ccc(Cl)cc1C(=O)c1ccc[nH]1`: the “activity change, negative = inhibition” value was -13.5% (inactive).

On to `NCCC(=O)Nc1ccc(Cl)cc1C(=O)c1ccc[nH]1`, for which the “activity change, negative = inhibition” value is -19.4% (inactive).

As for `NCCCC[C@H](N)C(=O)Nc1ccc(Cl)cc1C(=O)c1ccc[nH]1`, the “activity change, negative = inhibition” value is 4.61% (inactive).

For the molecule `CCC(=O)Nc1ccc(Cl)cc1C(=O)c1ccc[nH]1`, the “activity change, negative = inhibition” value is -7.27% (inactive).

On to `NCC(=O)Nc1ccc(Cl)cc1C(=O)c1ccc[nH]1`, for which the Potency was 29.6 µM (active).

(Values after PubChem BioAssay AID504386 (National Center for Advancing Translational Sciences (NCATS), 2011).)
